Here are results for 153 variants from a collection of fitness landscapes (doi:10.1126/science.1257360).

The full ranking holds about 140,000 sequences; the median of “enrichment ratio after two sorts for PhoP signalling” is about 0, and the highest 2% start at about 11. This is one part of a sample in which the highest values are shown more often than they occur.

The labels stand for the following.
B1: PhoQ; a variant is named by its letters at X, in order, P23837 (parent)
chain: MKKLLRLFFPLSLRVRFLLATAAVVLVLSLAYGMVALIGYSVSFDKTTFRLLRGESNLFYTLAKWENNKLHVELPENIDKQSPTMTLIYDENGQLLWAQRDVPWLMKMIQPDWLKSNGFHEIEADVNDTSLLLSGDHSIQQQLQEVREDDDDAEMTHSVAVNVYPATSRMPKLTIVVVDTIPVELKSSYMVWSWFIYVLSANLLLVIPLLWVAAWWSLRPIEALAKEVRELEEHNRELLNPATTRELTSLVRNLNRLLKSERERYDKYRTTLTDLTHSLKTPLXXLQXXLRSLRSEKMSVSDAEPVMLEQISRISQQIGYYLHRASMRGGTLLSRELHPVAPLLDNLTSALNKVYQRKGVNISLDISPEISFVGEQNDFVEVMGNVLDNACKYCLEFVEISARQTDEHLYIVVEDDGPGIPLSKREVIFDRGQRVDTLRPGQGVGLAVAREITEQYEGKIVAGESMLGGARMEVIFGRQHSAPKDE

Variants of B1 are the subject of the experiment. Briefly: enrichment ratio after two sorts for PhoP signalling (ratio (wild type AVST 3.29)); higher = more functional. Particulars: with PhoP (E. coli).
On to TNGF, for which the enrichment ratio is 15.9. As for MNGF, the figure is 3.05; as for EEGF, not above 0.25. The figure for TVHF is not above 0.25; for TVGF it is 18.5; for EVNL it is not above 0.25. Consider TCLE, for which the enrichment ratio was not above 0.25. On to KQLE, for which the enrichment ratio was not above 0.25. As for DCCE, the figure is not above 0.25; as for THTS, 1.63. As to SNKW, the enrichment ratio was not above 0.25. As for SQFG, the figure is not above 0.25.

On to TNNL, for which the enrichment ratio stood at 0.757. The figure for TNGL is 12.6; for TNGD it is not above 0.25; for KAQF it is not above 0.25. For MNGI, the enrichment ratio was determined as 5.05. In the case of MNGL, the enrichment ratio was 9.61.

For the variant TLQF, the enrichment ratio is 15.7. Turning to TLHF, the enrichment ratio was not above 0.25. In the case of TNGI, the enrichment ratio was 15.2. Take DQWL: the enrichment ratio was not above 0.25. On to LLTH, for which the enrichment ratio was not above 0.25.

With CFSY, the enrichment ratio is not above 0.25.

As for QPRN, the enrichment ratio was not above 0.25. As for FNQY, the figure is not above 0.25; as for DTFM, not above 0.25.

For the variant LQVE, the enrichment ratio is not above 0.25.

On to AMMV, for which the enrichment ratio came to 21.8. Turning to AMMQ, the enrichment ratio is 13.1.

As to AIMQ, the enrichment ratio is not above 0.25. In the case of AMMD, the enrichment ratio was not above 0.25.

Turning to ADMQ, the enrichment ratio was not above 0.25. The figure for AMMS is 1.12; for NMMI it is not above 0.25; for AMMI it is 15. In the case of AMPV, the enrichment ratio was not above 0.25. GMVM: the enrichment ratio came out at 3.22. As for SNKV, the figure is not above 0.25. Consider QQCV, for which the enrichment ratio is not above 0.25.

Consider HHKS, for which the enrichment ratio is not above 0.25.

Regarding ISVD, the enrichment ratio is not above 0.25. Turning to AFGA, the enrichment ratio was not above 0.25. For NYGC, the enrichment ratio was not above 0.25. WHYL: the enrichment ratio is not above 0.25. In the case of QPGY, the enrichment ratio was not above 0.25. For QGWY, the enrichment ratio came to 75.8. Turning to FFGY, the enrichment ratio is not above 0.25.

Consider FFWY, for which the enrichment ratio was not above 0.25. For QGPY, the enrichment ratio was not above 0.25. As for QGGY, the enrichment ratio was 14.3. Regarding AGDM, the enrichment ratio is not above 0.25. TQGM: the enrichment ratio was determined as 14.5.

As for TQWM, the enrichment ratio was not above 0.25. Take AGRM: the enrichment ratio is not above 0.25.

As to SAWM, the enrichment ratio came out at 3.72. Turning to MMIM, the enrichment ratio is not above 0.25. Regarding SAIM, the enrichment ratio turned out to be 11.6. In the case of TQRM, the enrichment ratio was not above 0.25. With AGIM, the enrichment ratio was 11.8. As for NAIM, the figure is not above 0.25; as for QEIM, not above 0.25. As for MEIM, the figure is 48.5; as for GPHN, not above 0.25; as for RDSY, not above 0.25. For HQTV, the enrichment ratio is not above 0.25. In the case of ISLP, the enrichment ratio was not above 0.25.

Turning to DTRI, the enrichment ratio turned out to be 1.89. Regarding VMYN, the enrichment ratio is not above 0.25. On to SGIM, for which the enrichment ratio was 23.7. As for ITIM, the enrichment ratio was not above 0.25. Take STIM: the enrichment ratio stood at 15.3. Turning to SEWM, the enrichment ratio is 3.99. As for SRIM, the figure is 13.7; as for KYIM, not above 0.25; as for SEIM, 15.1. As to SGRM, the enrichment ratio is not above 0.25. For the variant TGIM, the enrichment ratio is not above 0.25. Consider YTIM, for which the enrichment ratio was 1.25. As for RGIM, the enrichment ratio is not above 0.25. SGDM: the enrichment ratio is not above 0.25.

With NCFV, the enrichment ratio was not above 0.25. In the case of ACCP, the enrichment ratio is not above 0.25. Consider AHDV, for which the enrichment ratio is not above 0.25. Consider IAPL, for which the enrichment ratio amounted to 0.723. As for FWFH, the enrichment ratio was not above 0.25. Take NRLH: the enrichment ratio is not above 0.25. Regarding YSSN, the enrichment ratio is not above 0.25. For the variant TQIM, the enrichment ratio amounted to 17.9. In the case of SAGD, the enrichment ratio was not above 0.25.

TQGP: the enrichment ratio was not above 0.25.

Turning to IQGH, the enrichment ratio was not above 0.25. The figure for SQIM is 20.8; for TQIV it is 1.59. For SLIM, the enrichment ratio is not above 0.25. As for TQGH, the enrichment ratio was found to be 18.9. As to TQPM, the enrichment ratio was not above 0.25.

As to SNIM, the enrichment ratio is not above 0.25. Regarding SAGM, the enrichment ratio was determined as 12.9. Consider SAPM, for which the enrichment ratio is 2.5. Take YRHV: the enrichment ratio was not above 0.25. For the variant SCLV, the enrichment ratio turned out to be 9.82.

QTDD: the enrichment ratio was not above 0.25. As for AISA, the figure is 10.4; as for AFMR, not above 0.25. Consider MLCP, for which the enrichment ratio is not above 0.25.

Turning to HKNV, the enrichment ratio was not above 0.25.

As for RAQI, the enrichment ratio was not above 0.25. As for MIHT, the figure is not above 0.25; as for DVMK, not above 0.25; as for WFDE, not above 0.25. For HTHH, the enrichment ratio is not above 0.25. Turning to YDIM, the enrichment ratio was not above 0.25. Take ATIM: the enrichment ratio is 19.5. For TQGG, the enrichment ratio came out at 1.42.

Turning to ADIM, the enrichment ratio is not above 0.25.

TQGA: the enrichment ratio is 2.57. With TQGQ, the enrichment ratio stood at 28. The figure for TDIS is 1.04.

For the variant HSAY, the enrichment ratio is not above 0.25. Consider EAHH, for which the enrichment ratio is not above 0.25.

For the variant YEYT, the enrichment ratio was not above 0.25. Turning to DFEY, the enrichment ratio is not above 0.25. For the variant SRCC, the enrichment ratio worked out at 0.803.

With SICC, the enrichment ratio was 17.3. Consider TSCC, for which the enrichment ratio came to 17.3. In the case of NSCC, the enrichment ratio is not above 0.25.

With WICC, the enrichment ratio was not above 0.25. Regarding SNCC, the enrichment ratio worked out at 14.7.

In the case of IQCC, the enrichment ratio is not above 0.25.

Consider SQCC, for which the enrichment ratio stood at 8.97. Turning to SSCC, the enrichment ratio was determined as 17.1.

Turning to SSTC, the enrichment ratio came out at 10.3.

Regarding KSCC, the enrichment ratio was not above 0.25.

In the case of KYCC, the enrichment ratio was not above 0.25.

For IFYT, the enrichment ratio was not above 0.25. Take FSGP: the enrichment ratio is not above 0.25. In the case of NGLQ, the enrichment ratio was not above 0.25. As for YYFP, the enrichment ratio is not above 0.25. For TTCC, the enrichment ratio was 11.5. Regarding ITCC, the enrichment ratio is not above 0.25. On to FQCC, for which the enrichment ratio is not above 0.25. The figure for CTCC is not above 0.25. Regarding GTCC, the enrichment ratio is not above 0.25. As to TQCC, the enrichment ratio stood at 65. As for STCC, the figure is 13.7; as for YTCC, not above 0.25. Regarding DWCC, the enrichment ratio is not above 0.25. As to EYTF, the enrichment ratio was not above 0.25. For NSIQ, the enrichment ratio was not above 0.25.

Regarding HLYG, the enrichment ratio was not above 0.25. In the case of PLPH, the enrichment ratio was not above 0.25. In the case of MDHD, the enrichment ratio was not above 0.25.
